# Results as given in PubChem BioAssay.
# A number with no mark means an inactive call. For some assays here: Measured potencies and affinities stand elsewhere. Activity calls are given as the source filed them. Unless noted, no rule for the calls is given here.
# Key:
# [1] = antimalarial activity against Dd2 strain (AID 2302;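 active = growth inhibition above 50% at the single 2 µM test dose, taken to imply half-maximal potency below 2 µM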;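 also: 0% = DMSO untreated growth and 100% = chloroquine plus artemisinin killed control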); details: P. falciparum Dd2 in RBCs, LDH growth readout, 72 h; at 2 µM; hits give high values
# [2] = HepG2 cytotoxicity, primary screen, cytotoxicity control for P. falciparum antimalarial project, cell-based, ATP luminescence (AID 2303;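 active = inhibition above 50%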;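 also: 0% = DMSO wells and 100% = digitonin-killed cells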); details: HepG2 viability, 24-48 h, at 10 µM, hits give high values
# [3] = target: L-lactate dehydrogenase (Plasmodium falciparum (isolate CDC / Honduras)) (UniProt Q27743); experiment: PfLDH activity inhibition – cell lysate, 3D7 strain, counter-screen for P. falciparum growth inhibition project (AID 2304);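 also: 0% = vehicle and 100% = reference inhibitor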; details: P. falciparum 3D7 crude extract, LDH APAD/NBT absorbance; at 2 µM; hits give high values
# Chain of L-lactate dehydrogenase (Plasmodium falciparum (isolate CDC / Honduras)) (Q27743 whole entry, looked up): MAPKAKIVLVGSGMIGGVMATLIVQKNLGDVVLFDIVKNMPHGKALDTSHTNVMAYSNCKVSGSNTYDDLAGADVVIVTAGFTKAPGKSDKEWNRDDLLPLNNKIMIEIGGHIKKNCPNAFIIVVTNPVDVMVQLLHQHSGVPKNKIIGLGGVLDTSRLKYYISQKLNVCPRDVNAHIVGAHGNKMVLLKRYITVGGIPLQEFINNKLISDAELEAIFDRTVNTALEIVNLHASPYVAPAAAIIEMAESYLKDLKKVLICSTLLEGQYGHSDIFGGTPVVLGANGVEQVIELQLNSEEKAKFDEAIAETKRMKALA
# [4] = inhibition of 3D7 malaria parasite growth – strain 3D7 (AID 2306);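 also: 0% = DMSO wells and 100% = chloroquine plus artemisinin control wells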; details: P. falciparum 3D7 erythrocytic growth, LDH absorbance, 72 h; at 2 µM; hits give high values
# [5] = target: Calcium-dependent protein kinase 1 (Plasmodium falciparum (isolate 3D7)) (UniProt P62344); experiment: PfCDPK1 kinase inhibitors, biochemical, TCAMS library (AID 1159585; cut-off not given, nearly all actives have IC50 up to about 0.98 µM;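 also: inhibitors leave more ATP so luminescence rises with inhibition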); details: recombinant PfCDPK1, Kinase-Glo ATP depletion luminescence
# Chain of Calcium-dependent protein kinase 1 (Plasmodium falciparum (isolate 3D7)) (P62344 whole entry, looked up): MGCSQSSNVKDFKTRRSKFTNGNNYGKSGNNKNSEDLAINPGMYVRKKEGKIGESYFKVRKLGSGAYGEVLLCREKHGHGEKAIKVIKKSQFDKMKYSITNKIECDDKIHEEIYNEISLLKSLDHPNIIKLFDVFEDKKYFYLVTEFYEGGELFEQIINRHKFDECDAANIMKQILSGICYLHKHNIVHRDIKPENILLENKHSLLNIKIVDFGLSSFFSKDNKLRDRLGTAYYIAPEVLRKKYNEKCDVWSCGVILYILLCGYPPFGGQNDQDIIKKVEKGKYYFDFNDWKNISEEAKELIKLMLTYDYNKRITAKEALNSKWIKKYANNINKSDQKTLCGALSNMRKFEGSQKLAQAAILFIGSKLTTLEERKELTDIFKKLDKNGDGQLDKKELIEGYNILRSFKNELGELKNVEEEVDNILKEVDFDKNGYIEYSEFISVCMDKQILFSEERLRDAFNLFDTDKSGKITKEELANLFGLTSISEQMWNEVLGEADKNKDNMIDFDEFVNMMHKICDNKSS
# [6] = target: Plasmodium falciparum protein kinase 6 (PK6, PF3D7_1337100) (UniProt Q8IDW1); experiment: PfPK6 kinase inhibitors, biochemical, TCAMS library (AID 1159586); details: recombinant PfPK6, Kinase-Glo ATP depletion luminescence
# Chain of Plasmodium falciparum protein kinase 6 (PK6, PF3D7_1337100) (Q8IDW1 1-305): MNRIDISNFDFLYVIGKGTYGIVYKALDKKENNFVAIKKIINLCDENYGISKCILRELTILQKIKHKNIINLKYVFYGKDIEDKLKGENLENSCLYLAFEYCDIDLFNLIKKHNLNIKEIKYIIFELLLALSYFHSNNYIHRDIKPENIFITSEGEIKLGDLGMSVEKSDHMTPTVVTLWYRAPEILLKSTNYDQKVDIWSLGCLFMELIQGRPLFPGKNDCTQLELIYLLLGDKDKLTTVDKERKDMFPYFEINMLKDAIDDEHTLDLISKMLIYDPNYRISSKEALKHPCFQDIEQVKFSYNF
# [7] = target: Protein kinase 7 (PK7), Plasmodium falciparum 3D7 (PF3D7_0213400) (UniProt Q7YTF7); experiment: inhibition of Plasmodium PK7 catalytic activity – biochemical, TCAMS antimalarial set, Kinase-Glo luminescence (AID 1159587); details: recombinant PfPK7, Kinase-Glo ATP depletion luminescence
# Chain of Protein kinase 7 (PK7), Plasmodium falciparum 3D7 (PF3D7_0213400) (Q7YTF7 1-343): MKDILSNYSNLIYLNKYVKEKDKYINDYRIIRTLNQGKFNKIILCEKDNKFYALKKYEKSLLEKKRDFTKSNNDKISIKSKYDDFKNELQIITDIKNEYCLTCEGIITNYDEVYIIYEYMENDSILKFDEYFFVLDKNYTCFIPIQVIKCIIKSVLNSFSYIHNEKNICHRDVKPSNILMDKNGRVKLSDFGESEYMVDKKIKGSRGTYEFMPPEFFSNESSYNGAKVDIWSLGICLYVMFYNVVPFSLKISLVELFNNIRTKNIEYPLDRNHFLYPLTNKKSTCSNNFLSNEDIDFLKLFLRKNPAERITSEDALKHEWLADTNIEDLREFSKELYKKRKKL
# [8] = target: Calcium-dependent protein kinase 4 (Plasmodium falciparum (isolate 3D7)) (UniProt Q8IBS5); experiment: PfCDPK4 kinase inhibitors, biochemical, TCAMS library (AID 1159588; cut-off not given, nearly all actives have IC50 up to about 0.91 µM); details: recombinant PfCDPK4, Kinase-Glo ATP depletion luminescence
# Chain of Calcium-dependent protein kinase 4 (Plasmodium falciparum (isolate 3D7)) (Q8IBS5 whole entry, looked up): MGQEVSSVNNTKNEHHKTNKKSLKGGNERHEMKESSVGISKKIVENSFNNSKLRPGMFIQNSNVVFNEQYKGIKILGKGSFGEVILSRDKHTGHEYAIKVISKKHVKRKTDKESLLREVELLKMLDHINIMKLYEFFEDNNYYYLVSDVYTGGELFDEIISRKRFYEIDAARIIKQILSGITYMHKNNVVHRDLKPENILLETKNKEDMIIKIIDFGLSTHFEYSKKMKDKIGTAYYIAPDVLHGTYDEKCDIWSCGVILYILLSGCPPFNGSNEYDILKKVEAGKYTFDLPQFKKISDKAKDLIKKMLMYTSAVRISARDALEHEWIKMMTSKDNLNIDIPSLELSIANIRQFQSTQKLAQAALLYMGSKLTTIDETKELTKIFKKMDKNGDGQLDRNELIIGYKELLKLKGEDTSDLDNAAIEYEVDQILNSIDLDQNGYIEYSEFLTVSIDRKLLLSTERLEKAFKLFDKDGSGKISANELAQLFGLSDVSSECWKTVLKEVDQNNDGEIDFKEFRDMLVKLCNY
Compound,growth inhibition [1],inhibition [2],inhibition [3] [%],growth inhibition [4],outcome [5],outcome [6],outcome [7],outcome [8]
CCCN(CCCCCCN(CCC)CCc1ccc(O)c(O)c1)CCc1ccc(O)cc1,5%,0%,-1,90% (active),inactive,inactive,inactive,inactive
Cc1ccccc1CNc1noc(-c2c(-c3ccccc3)noc2C)n1,70% (active),-4%,-2,94% (active),inactive,inactive,inactive,inactive
CCN(CC)CCN(Cc1ccc(-c2ccc(C(F)(F)F)cc2)cc1)C(=O)c1ccc(-c2ccc(NC(=O)OC)cc2C)cc1,42%,66% (active),-6,93% (active),inactive,inactive,inactive,inactive
CN1c2ccccc2Sc2cc(CNCCSCCNCc3ccc4c(c3)Sc3ccccc3N4C)ccc21,44%,58% (active),0,84% (active),inactive,inactive,inactive,inactive
COc1ccc(N2CCN(CCCNC(=O)c3ccc(NC(=O)c4cc(Cl)cc(Cl)c4)cc3)CC2)c(OC)c1,79% (active),21%,-4,101% (active),inactive,inactive,inactive,inactive
Cc1cccc2[nH]c(-c3cccc(-c4ccc(NC(=O)Cc5cnc[nH]5)cc4)c3)nc12,93% (active),4%,-3,101% (active),inactive,inactive,inactive,inactive
COc1ccc2nccc([C@@H](O)CN3CCC(NCCOc4cccc(C(F)(F)F)c4Cl)CC3)c2c1,98% (active),13%,-3,100% (active),inactive,inactive,inactive,inactive
COc1cc(OC)c2c(C)cc(NCCCN3CCOCC3)nc2c1,3%,6%,0,99% (active),inactive,inactive,inactive,inactive
COc1ccc2nccc([C@@H](O)CN3CCC(NC(=O)c4cccc(C(=O)c5ccccc5)c4)CC3)c2c1,99% (active),13%,2,99% (active),inactive,inactive,inactive,inactive
Cn1ncc2c3c(CCN4CCC(NCc5cc6c(cn5)OCC6)CC4)c(Cl)cnc3ccc21,0%,4%,2,94% (active),inactive,inactive,inactive,inactive
Cc1sc(CNCCCNc2cc(=O)c3ccccc3[nH]2)cc1Br,83% (active),12%,-3,100% (active),inactive,inactive,inactive,inactive
COc1cc2ncnc(Nc3ccc(OCc4ccccc4Br)c(Cl)c3)c2cc1OC,6%,25%,-4,96% (active),inactive,inactive,inactive,inactive
O=C(Nc1ccccc1C(F)(F)F)Nc1nn(Cc2c(F)cccc2Cl)cc1Br,86% (active),-15%,-8,100% (active),inactive,inactive,inactive,inactive
CNC(=O)C1Cc2c([nH]c3ccc(Br)cc23)C2(CCN(CCc3ccccc3)CC2)N1 (stereo not given),60% (active),15%,-2,101% (active),inactive,inactive,inactive,inactive
CCS[C@@H]1O[C@H](COC(=O)c2ccccc2)[C@H](OC(=O)c2ccccc2)[C@H](OC(=O)c2ccccc2)[C@H]1OC(=O)c1ccccc1,52% (active),4%,5,98% (active),inactive,inactive,inactive,inactive
c1ccc(-c2nc(Nc3nc4ccccc4[nH]3)[nH]c2-c2ccccc2)cc1,61% (active),14%,-5,96% (active),inactive,inactive,inactive,inactive
O=C(Nc1cccc(CN2CCCN(Cc3ccc(F)cc3)CC2)c1)c1ccc(Cl)c(Cl)c1,17%,27%,7,95% (active),inactive,inactive,inactive,inactive
CCCCN(CCCC)CCC(O)C(=Cc1ccc(Cl)cc1Cl)c1ccc(C(F)(F)F)cc1N (stereo not given),99% (active),-9%,1,100% (active),inactive,inactive,inactive,inactive
COc1cc(NCCCNCC2c3ccccc3Oc3ccccc32)nc2ccccc12,66% (active),99% (active),-9,99% (active),inactive,inactive,inactive,inactive
CC(=O)Nc1ccc(C(=O)Nc2cccc(-c3cccc(-c4nc5ccc(C(F)(F)F)cc5[nH]4)c3)c2)cn1,97% (active),8%,-2,101% (active),inactive,inactive,inactive,inactive

Compound,growth inhibition [1],inhibition [2],inhibition [3] [%],growth inhibition [4],outcome [5],outcome [6],outcome [7],outcome [8]
Fc1ccc2nc(-c3cccc(-c4cccc(CNCc5ccccc5)c4)c3)[nH]c2c1,52% (active),24%,-9,102% (active),inactive,inactive,inactive,inactive
CCN(C1CCCCC1)S(=O)(=O)c1ccc(OC)c(N2CCN(C(=O)C(Cl)(Cl)Cl)CC2)c1,85% (active),0%,3,100% (active),inactive,inactive,inactive,inactive
Cc1cc2ncn(-c3nccc(NCc4cccnc4)n3)c2cc1C,98% (active),-2%,-4,99% (active),inactive,inactive,inactive,inactive
O=C(Nc1cccc(CN2CCCN(Cc3ccc4c(c3)OCO4)CC2)c1)c1ccc(Cl)c(Cl)c1,10%,34%,-2,92% (active),inactive,inactive,inactive,inactive
CC1(C)N=C(N)N=C(N)N1OCCc1cccc2ccccc12,97% (active),57% (active),-2,95% (active),inactive,inactive,inactive,inactive
Cc1cc(OCCCN2CCC(NS(=O)(=O)c3cc(Br)c(Cl)s3)CC2)c2ccccc2n1,39%,5%,3,95% (active),inactive,inactive,inactive,inactive
O=C(NCC1CC1)C1Cc2c([nH]c3ccc(Br)cc23)C2(CCN(CCc3ccccc3)CC2)N1 (stereo not given),25%,14%,1,88% (active),inactive,inactive,inactive,inactive
CCCCc1cc(N2CCC(NC(C)=O)C2)nc(Nc2ccc(C)cc2)n1 (stereo not given),1%,2%,-8,95% (active),inactive,inactive,inactive,inactive
CCCN(CCCCCCNCCc1ccc(Cl)cc1)CCc1ccc(O)c(O)c1,11%,26%,-3,91% (active),inactive,inactive,inactive,inactive
CCOC(=O)c1cn(CC)c2cc(F)c(OC3C[C@@H]4CC[C@@]3(C)C4(C)C)cc2c1=O (stereo not given in full),70% (active),-7%,-1,91% (active),inactive,inactive,inactive,inactive
C=C(C)C1CC=C(CN2CCCC(n3ccc4cc(NC(=O)c5ccco5)ccc43)CC2)CC1 (stereo not given),95% (active),13%,1,90% (active),inactive,inactive,inactive,inactive
COc1ccc2nccc([C@@H](O)CN3CCC(NC(=O)/C=C/c4ccc5cc(C)[nH]c5c4)CC3)c2c1,93% (active),7%,-6,97% (active),inactive,inactive,inactive,inactive
CC1CCN(c2nc(C(=O)Nc3ccc(F)cc3C(F)(F)F)c(C(C)C)s2)CC1,66% (active),5%,-5,101% (active),inactive,inactive,inactive,inactive
CC1(C)C=C(c2ccncc2)c2cc(Cl)ccc2O1,22%,-4%,1,97% (active),inactive,inactive,inactive,inactive
CCCCCc1cc(OCCN(C)C)cc2c1C(=O)CC(C)(C)O2,-2%,5%,6,98% (active),inactive,inactive,inactive,inactive
CCCN(Cc1nnc(-c2cccs2)o1)C(=O)CSc1nnnn1-c1ccc(C)c(C)c1,80% (active),-7%,0,96% (active),inactive,inactive,inactive,inactive
N#Cc1ccc(N2CCN(Cc3cccc(-c4cccc(-c5nc6ccc(C(F)(F)F)cc6[nH]5)c4)c3)CC2)nc1,50% (active),15%,6,99% (active),inactive,inactive,inactive,inactive
CN1CCC(NCc2ccc(-c3cnc(NCc4ccccc4)nc3)cc2)CC1,64% (active),23%,4,91% (active),inactive,inactive,inactive,inactive
COc1cc(C(=O)Nc2cccc(-c3cn4cccc(C)c4n3)c2)cc(OC)c1OC,77% (active),-3%,-1,99% (active),inactive,inactive,inactive,inactive
CCC(=O)c1cc(C(=O)NCCc2cccc(OC)c2)ccc1OC,12%,-7%,-2,83% (active),inactive,inactive,inactive,inactive
